Measured values published in PubChem BioAssay (EPA / NIEHS).
Results filed as inconclusive are left out. The source made the active and inactive calls. How the source made its calls, unless noted: active means hit-call score of the fitted dose curve at least 0.9, where 1 is the maximum; inactive means score below 0.9.

Tests used:
[1] = biological target: Retinoic acid receptor alpha (Homo sapiens) (UniProt P10276); assay: ATG_DR5_RAR_CIS: Attagene CIS-FACTORIAL HepG2 Assay for human Retinoic Acid Receptor Alpha (RARE), DR5 submotif (AID 2282934); conditions: HepG2 Attagene cis-factorial RARE DR5 reporter, mRNA; actives raise or lower the signal
Retinoic acid receptor alpha (Homo sapiens), sequence (P10276 whole entry, looked up): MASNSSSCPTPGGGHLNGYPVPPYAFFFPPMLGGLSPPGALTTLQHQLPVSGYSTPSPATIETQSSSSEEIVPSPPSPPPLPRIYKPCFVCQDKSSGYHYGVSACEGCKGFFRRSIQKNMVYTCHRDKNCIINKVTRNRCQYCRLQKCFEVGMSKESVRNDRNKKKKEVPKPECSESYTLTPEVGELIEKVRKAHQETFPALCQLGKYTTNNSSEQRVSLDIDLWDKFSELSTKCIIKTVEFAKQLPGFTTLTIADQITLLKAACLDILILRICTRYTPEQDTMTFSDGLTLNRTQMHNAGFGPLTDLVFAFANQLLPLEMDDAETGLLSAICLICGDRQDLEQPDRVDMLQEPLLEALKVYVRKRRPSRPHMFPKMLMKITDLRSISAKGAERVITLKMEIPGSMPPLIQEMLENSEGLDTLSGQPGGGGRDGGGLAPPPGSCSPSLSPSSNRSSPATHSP
Summary of the method: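 Transfected HepG2 reporter cells are exposed to chemicals for 24 h. Then RNA is extracted and the DR5 element reporter transcript is measured by RT-PCR and capillary electrophoresis, with bidirectional curve fitting relative to DMSO.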

[2] = biological target: Estrogen receptor (Homo sapiens) (UniProt P03372); assay: ATG_ERa_TRANS: Attagene TRANS-FACTORIAL HepG2 Assay for human Estrogen Receptor alpha (ERa) (AID 2282970; active means hit-call score of the fitted dose curve at least 0.9, where 1 is the maximum); conditions: HepG2 Attagene TRANS ERa GAL4 reporter, mRNA
Estrogen receptor (Homo sapiens), sequence (P03372 whole entry, looked up, the tested form may be a part): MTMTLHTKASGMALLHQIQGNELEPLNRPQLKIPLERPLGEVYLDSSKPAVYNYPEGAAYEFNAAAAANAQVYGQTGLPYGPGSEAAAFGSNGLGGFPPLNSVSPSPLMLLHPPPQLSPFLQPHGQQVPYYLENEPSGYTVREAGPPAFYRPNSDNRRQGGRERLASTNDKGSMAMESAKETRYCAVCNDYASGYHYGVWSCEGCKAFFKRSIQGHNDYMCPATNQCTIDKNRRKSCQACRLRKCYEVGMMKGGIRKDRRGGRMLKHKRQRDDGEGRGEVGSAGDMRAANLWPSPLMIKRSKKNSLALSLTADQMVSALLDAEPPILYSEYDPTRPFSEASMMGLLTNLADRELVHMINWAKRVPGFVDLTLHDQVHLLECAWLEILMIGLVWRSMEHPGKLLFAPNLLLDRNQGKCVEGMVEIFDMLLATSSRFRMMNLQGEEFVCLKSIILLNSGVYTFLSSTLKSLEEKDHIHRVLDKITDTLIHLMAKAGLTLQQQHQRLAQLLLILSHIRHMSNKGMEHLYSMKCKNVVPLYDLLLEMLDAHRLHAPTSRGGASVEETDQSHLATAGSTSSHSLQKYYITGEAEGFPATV
Summary of the method: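 Signal derives from fluorescence of labelled reporter PCR fragments separated by capillary electrophoresis. HepG2 cells transiently carrying multiple GAL4-UAS reporter units were treated 24 hours, and induction above DMSO baseline was fitted as activity.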

[3] = read-out: Vascular endothelial growth factor receptor 2 (Homo sapiens) (UniProt P35968); assay: BSK_4H_VEGFRII: BioMAP Diversity Plus: 4H Assay for Vascular endothelial growth factor receptor 2 (VEGFR2) Biomarker Activity (AID 2283031); conditions: primary human endothelial cells (HUVEC); actives raise or lower the signal;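 on AC50: cell-surface VEGFR2 protein level quantified by ELISA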
Summary of the method: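 In this multiplexed HUVEC system, biomarker ELISA was performed after 24 h chemical exposure. Parallel SRB staining (TCA fixation, 560 nm) tracked cytotoxicity; DMSO served as baseline.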

[4] = read-out: Human Leukocyte Antigen - DR isotype (HLADR), HLA-DRA (gene 3122); assay: BSK_BE3C_HLADR: BioMAP Diversity Plus: BE3C Assay for Human Leukocyte Antigen - DR isotype (HLADR) Biomarker Activity (AID 2283032); conditions: primary human bronchial epithelial cells; actives raise or lower the signal
Summary of the method: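 BioMAP BE3C format: human bronchial epithelium, 24 h compound treatment, ELISA detection of HLA-DR, with bidirectional analysis relative to DMSO.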

[5] = read-out: TIMP metallopeptidase inhibitor 2 (TIMP2), TIMP2 (gene 7077); assay: BSK_KF3CT_TIMP2: BioMAP Diversity Plus: KF3CT Assay for TIMP metallopeptidase inhibitor 2 (TIMP2) Biomarker Activity (AID 2283071); conditions: primary human keratinocytes with fibroblasts; actives raise or lower the signal
Summary of the method: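 Measurements come from ELISA detection of TIMP-2 at 24 hours in a dosed human keratinocyte and foreskin fibroblast co-culture. DMSO serves as negative control and baseline.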

[6] = read-out: C-C motif chemokine 2 (Homo sapiens) (UniProt P13500); assay: BSK_KF3CT_MCP1: BioMAP Diversity Plus: KF3CT Assay for Monocyte Chemoattractant Protein 1 (MCP1/CCL2) Biomarker Activity (AID 2283073); conditions: primary human keratinocytes with fibroblasts; actives raise or lower the signal
Summary of the method: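 Biomarker MCP-1 is measured by ELISA in primary human keratinocytes co-cultured with foreskin fibroblasts, 24 h after chemical treatment; DMSO serves as the negative control and activity baseline.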

[7] = read-out: urokinase plasminogen activator (uPA), PLAU (gene 5328); assay: BSK_KF3CT_uPA: BioMAP Diversity Plus: KF3CT Assay for urokinase plasminogen activator (uPA) Biomarker Activity (AID 2283075); conditions: primary human keratinocytes with fibroblasts; actives raise or lower the signal
Summary of the method: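 Values derive from bidirectional fitting against DMSO controls. Keratinocyte/foreskin fibroblast co-cultures received chemical; 24 h later uPA was detected by ELISA, with SRB total-protein staining in parallel wells for overt cytotoxicity.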

CD40, CD40 (gene 958) = assay: BSK_LPS_CD40: BioMAP Diversity Plus: LPS Assay for CD40 Biomarker Activity (AID 2283076); conditions: primary human HUVEC with PBMC; actives raise or lower the signal
Summary of the method: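 Using a multiplexed primary human co-culture (umbilical vein endothelium plus PBMC), CD40 was read by ELISA 24 h after dosing, with cytotoxicity tracked by sulforhodamine B staining of parallel cultures and activity fitted bidirectionally versus DMSO.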

[8] = read-out: E-selectin (Homo sapiens) (UniProt P16581); assay: BSK_LPS_Eselectin: BioMAP Diversity Plus: LPS Assay for Eselectin Biomarker Activity (AID 2283077); conditions: primary human HUVEC with PBMC; actives raise or lower the signal
Summary of the method: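 Dose chemical onto LPS-driven HUVEC/PBMC co-culture; after 24 h, run ELISA for E-selectin; fit up- and down-going responses relative to DMSO control.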

[9] = read-out: Interleukin-8 (IL8), CXCL8 (gene 3576); assay: BSK_LPS_IL8: BioMAP Diversity Plus: LPS Assay for Interleukin-8 (IL8) Biomarker Activity (AID 2283078); conditions: primary human HUVEC with PBMC; actives raise or lower the signal
Summary of the method: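 In this LPS system, chemical-treated human umbilical vein endothelium/PBMC co-cultures were harvested at 24 h for IL-8 ELISA.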

[10] = BSK_LPS_SRB: Viability Assessment in the BioMAP Diversity Plus: LPS Assay (AID 2283079); conditions: primary human HUVEC with PBMC;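 further: total protein by sulforhodamine B absorbance as a cytotoxicity measure; measured one day after compound addition; fitted in both directions against DMSO so loss or gain of signal counts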
Summary of the method: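 Cytotoxicity endpoint in human endothelial–PBMC co-culture: 24 h exposure, then SRB (0.1%) staining, 560 nm read.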

[11] = read-out: Monocyte Chemoattractant Protein-1 (MCP1), CCL2 (gene 6347); assay: BSK_LPS_MCP1: BioMAP Diversity Plus: LPS Assay for Monocyte Chemoattractant Protein-1 (MCP1) Biomarker Activity (AID 2283081); conditions: primary human HUVEC with PBMC; actives raise or lower the signal;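 on AC50: co-culture stimulated with LPS; secreted MCP-1 protein quantified by ELISA in culture supernatant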
Summary of the method: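 Values derive from bidirectional fitting against DMSO of ELISA-measured MCP-1 in a human primary endothelial and mononuclear cell co-culture, 24 h after chemical addition under LPS activation.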

[12] = read-out: Macrophage colony-stimulating factor (MCSF), CSF1 (gene 1435); assay: BSK_LPS_MCSF: BioMAP Diversity Plus: LPS Assay for Macrophage colony-stimulating factor (MCSF) Biomarker Activity (AID 2283083); conditions: primary human HUVEC with PBMC; actives raise or lower the signal
Summary of the method: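 Bidirectional fit versus DMSO of ELISA-measured M-CSF in co-cultured human umbilical vein endothelial cells and PBMC, sampled 24 h after dosing.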

[13] = read-out: Tissue Factor, F3 (gene 2152); assay: BSK_LPS_TissueFactor: BioMAP Diversity Plus: LPS Assay for Tissue Factor Biomarker Activity (AID 2283084); conditions: primary human HUVEC with PBMC; actives raise or lower the signal
Summary of the method: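 Read-out: CD142 ELISA, 24 h. System: LPS-driven human endothelial/PBMC co-culture. Analysis: up- or down-signal fitted against DMSO.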

[14] = read-out: Vascular cell adhesion molecule 1 (VCAM1), VCAM1 (gene 7412); assay: BSK_LPS_VCAM1: BioMAP Diversity Plus: LPS Assay for Vascular cell adhesion molecule 1 (VCAM1) Biomarker Activity (AID 2283086); conditions: primary human HUVEC with PBMC; actives raise or lower the signal
Summary of the method: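 Measured by ELISA: VCAM-1 in LPS-activated HUVEC/PBMC co-cultures 24 h after treatment. Values reflect bidirectional fitting with DMSO as baseline.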

CD38, CD38 (gene 952) = assay: BSK_SAg_CD38: BioMAP Diversity Plus: SAg Assay for CD38 Biomarker Activity (AID 2283087); conditions: primary human HUVEC with PBMC; actives raise or lower the signal
Summary of the method: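 Measures CD38 on a human endothelial/PBMC co-culture driven by SEB and TSST-1, 24 h after compound exposure, using ELISA with fluorescence detection; DMSO defines baseline for bidirectional curve fitting.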

CD69, CD69 (gene 969) = assay: BSK_SAg_CD69: BioMAP Diversity Plus: SAg Assay for CD69 Biomarker Activity (AID 2283089); conditions: primary human HUVEC with PBMC; actives raise or lower the signal;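 on AC50: cell surface CD69 protein quantified by ELISA with fluorescence detection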
Summary of the method: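 Values derive from bidirectional fitting relative to DMSO vehicle. Cells: umbilical vein endothelium plus peripheral blood mononuclear cells, treated 24 h before fluorescent ELISA for CD69.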

[15] = read-out: Monocyte Chemoattractant Protein-1 (MCP1), CCL2 (gene 6347); assay: BSK_SAg_MCP1: BioMAP Diversity Plus: SAg Assay for Monocyte Chemoattractant Protein-1 (MCP1) Biomarker Activity (AID 2283090); conditions: primary human HUVEC with PBMC; actives raise or lower the signal
Summary of the method: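 Values derive from bidirectional fitting of ELISA-measured MCP1 against DMSO controls. Readings were taken 24 h after dosing human vascular endothelial cells co-cultured with peripheral blood mononuclear cells under superantigen stimulation.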

[16] = read-out: E-selectin (Homo sapiens) (UniProt P16581); assay: BSK_SAg_Eselectin: BioMAP Diversity Plus: SAg Assay for Eselectin Biomarker Activity (AID 2283091); conditions: primary human HUVEC with PBMC; actives raise or lower the signal
Summary of the method: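 Endpoint values derive from bidirectional fitting relative to DMSO, using ELISA-measured E-selectin in a human vascular co-culture (umbilical vein endothelium plus PBMC) sampled 24 h after dosing.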

[17] = read-out: Interleukin-8 (IL8), CXCL8 (gene 3576); assay: BSK_SAg_IL8: BioMAP Diversity Plus: SAg Assay for Interleukin-8 (IL8) Biomarker Activity (AID 2283094); conditions: primary human HUVEC with PBMC; actives raise or lower the signal
Summary of the method: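 Primary human endothelial cells with PBMC, exposed 24 h; IL-8 determined by ELISA, analysed bidirectionally relative to DMSO.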

Measured: AC50

E-selectin (Homo sapiens), sequence (P16581 whole entry, looked up): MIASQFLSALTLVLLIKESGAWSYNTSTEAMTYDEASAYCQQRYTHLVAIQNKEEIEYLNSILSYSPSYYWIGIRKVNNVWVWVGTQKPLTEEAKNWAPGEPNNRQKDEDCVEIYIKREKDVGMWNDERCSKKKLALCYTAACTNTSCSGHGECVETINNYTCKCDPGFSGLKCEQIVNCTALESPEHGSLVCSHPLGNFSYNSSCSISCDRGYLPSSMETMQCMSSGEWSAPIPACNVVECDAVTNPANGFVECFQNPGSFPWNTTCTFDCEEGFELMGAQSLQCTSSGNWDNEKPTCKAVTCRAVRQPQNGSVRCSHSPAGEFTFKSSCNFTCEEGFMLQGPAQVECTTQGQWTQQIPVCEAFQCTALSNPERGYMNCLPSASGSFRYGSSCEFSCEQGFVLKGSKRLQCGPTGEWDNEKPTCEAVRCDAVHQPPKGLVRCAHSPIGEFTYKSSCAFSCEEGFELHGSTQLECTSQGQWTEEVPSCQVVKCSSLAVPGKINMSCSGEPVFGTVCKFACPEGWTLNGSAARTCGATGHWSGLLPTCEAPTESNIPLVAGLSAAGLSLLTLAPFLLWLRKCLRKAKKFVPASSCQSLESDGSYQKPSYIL

CCC1CCC(=O)O1 (configuration not stated)
inactive: [1]

O=P(O)(Oc1ccccc1)Oc1ccccc1
inactive: [2]

O=S(=O)(c1ccccc1)c1ccccc1
inactive: [3] | [4] | [5] | [6] | [7] | CD40, CD40 (gene 958) | [8] | [9] | [10] | [11] | [12] | [13] | [14] | CD38, CD38 (gene 952) | CD69, CD69 (gene 969) | [15] | [16] | [17]

CC(C)CCCCCCCOP(=O)(Oc1ccccc1)Oc1ccccc1
inactive: [9]
active: [2] 5.78 µM | [3] 10.9 µM | [4] 13.9 µM | [5] 16.1 µM | [6] 31.4 µM | [7] 20 µM | CD40, CD40 (gene 958) 11.3 µM | [8] 23 µM | [10] 23.7 µM | [11] 20 µM | [12] 15.3 µM | [13] 31 µM | [14] 27.8 µM | CD38, CD38 (gene 952) 25.9 µM | CD69, CD69 (gene 969) 16.7 µM | [15] 20 µM | [16] 24.4 µM | [17] 11.9 µM

C=C(Cl)CCl
inactive: [2]

CC(C)(C)C(=O)CCl
active: [4] 20 µM | CD40, CD40 (gene 958) 28.7 µM | [12] 30.4 µM | [14] 24.3 µM | CD38, CD38 (gene 952) 27 µM | CD69, CD69 (gene 969) 8.75 µM | [16] 20 µM
inactive: [2] | [3] | [5] | [6] | [7] | [8] | [10] | [11] | [13] | [15] | [17]

C=CCN(CC=C)C(=O)C(Cl)Cl
inactive: [3] | [4] | [5] | [6] | [7] | CD40, CD40 (gene 958) | [8] | [9] | [10] | [11] | [12] | [13] | [14] | CD38, CD38 (gene 952) | CD69, CD69 (gene 969) | [15] | [16] | [17]

Nc1ccccc1C(=O)OCCc1ccccc1
inactive: [1]
